Test results: the supplement of paper PMC9262897, “Low-cost anti-mycobacterial drug discovery using engineered E. coli” (Nature Communications, 2022)
Where a name gives a salt, the structure may show the parent alone. ± gives the standard deviation of the averaged measurements.

tested on: E. coli TESEC Mtb DapB; experiment: growth (OD600 after 10 h); higher = more growth (less inhibition); conditions: arabinose induction (level): High; compound 0.1 mM; raw OD600 reference: median of DMSO wells […], cell-free background 0.041
Experimental: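 TESEC E. coli strains in which the native enzyme is deleted and replaced by arabinose-inducible Mtb Asd, DapB, CysH or TrpD, each grown in its selective medium. Strains were screened against the Prestwick library at 0.1 mM and 1% DMSO in 384-well format at low and high arabinose induction. Growth is read as OD600 after 10 h in triplicate.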

Compound | growth
CCC1(c2ccccc2)C(=O)NCNC1=O [Primidone] | 0.208 ± 0.014
CC(C)(C)CC(C)(C)c1ccc(OCCOCC[N+](C)(C)Cc2ccccc2)cc1 [Benzethonium chloride] | 0.0485 ± 0.0028
O=C1C(O)=C(O)C(=O)C(O)=C1O [Tetrahydroxy-1,4-quinone hydrate] | 0.206 ± 0.021
CC(=O)S[C@@H]1CC2=CC(=O)CC[C@]2(C)[C@H]2CC[C@@]3(C)[C@@H](CC[C@@]34CCC(=O)O4)[C@H]12 [Spironolactone] | 0.1363 ± 0.001
Cc1ccc(C(=O)c2cc(O)c(O)c([N+](=O)[O-])c2)cc1 [Tolcapone] | 0.0526
Clc1ccc(CO/N=C(\Cn2ccnc2)c2ccc(Cl)cc2Cl)c(Cl)c1 [Oxiconazole Nitrate] | 0.0621 ± 0.0016
CCc1nc(N)nc(N)c1-c1ccc(Cl)cc1 [Pyrimethamine] | 0.173 ± 0.016
OC(CCN1CCCC1)(c1ccccc1)C1CCCCC1 (stereo not given) [Procyclidine hydrochloride] | 0.177 ± 0.026
CCC(=O)[C@@]1(C)[C@H](C)C[C@H]2[C@@H]3CCC4=CC(=O)C=C[C@]4(C)[C@H]3[C@@H](O)C[C@@]21C [Rimexolone] | 0.197 ± 0.0062
COCCc1ccc(OCC(O)CNC(C)C)cc1 (racemic) [Metoprolol-(+,-) (+)-tartrate salt] | 0.214 ± 0.031
CC(C(=O)O)c1cccc(Oc2ccccc2)c1 (stereo not given) [Fenoprofen calcium salt dihydrate] | 0.205 ± 0.01
COc1ccc(OC)c(C(O)CNC(=O)CN)c1 (stereo not given) [Midodrine hydrochloride] | 0.188 ± 0.0075
Cc1c(O)c(=O)n(-c2ccccc2)n1C [Antipyrine, 4-hydroxy] | 0.184 ± 0.01
COCC1=C(C(=O)OC(C)OC(=O)OC(C)C)N2C(=O)[C@@H](NC(=O)/C(=N\OC)c3csc(N)n3)[C@H]2SC1 (stereo not given in full) [Cefpodoxime proxetil] | 0.202 ± 0.05
Nc1nc2ccc(OC(F)(F)F)cc2s1 [Riluzole hydrochloride] | 0.241 ± 0.005
c1ccc2c(CC3=NCCN3)cccc2c1 [Naphazoline hydrochloride] | 0.184 ± 0.011
CCOC(=O)O[C@]1(C(=O)OCCl)CC[C@H]2[C@@H]3CCC4=CC(=O)C=C[C@]4(C)[C@H]3[C@@H](O)C[C@@]21C [Loteprednol etabonate] | 0.174 ± 0.027
CCS(=O)(=O)CCn1c([N+](=O)[O-])cnc1C [Tinidazole] | 0.204 ± 0.0081
C#C[C@]1(OC(C)=O)CC[C@H]2[C@@H]3CCC4=CC(=NO)CC[C@@H]4[C@H]3CC[C@@]21CC (mixture of isomers) [Norgestimate] | 0.126 ± 0.0075
C[C@H]1C[C@H]2[C@@H]3CCC4=CC(=O)C=C[C@]4(C)[C@@]3(F)[C@@H](O)C[C@]2(C)[C@@]1(O)C(=O)CO [Betamethasone] | 0.198 ± 0.033

same assay, conditions: arabinose induction (level): Low; compound 0.1 mM; raw OD600 reference: median of DMSO wells 0.227, cell-free background 0.041

Compound | growth
CCC1(c2ccccc2)C(=O)NCNC1=O [Primidone] | 0.249 ± 0.013
CC(C)(C)CC(C)(C)c1ccc(OCCOCC[N+](C)(C)Cc2ccccc2)cc1 [Benzethonium chloride] | 0.0496 ± 0.0014
O=C1C(O)=C(O)C(=O)C(O)=C1O [Tetrahydroxy-1,4-quinone hydrate] | 0.226 ± 0.0024
CC(=O)S[C@@H]1CC2=CC(=O)CC[C@]2(C)[C@H]2CC[C@@]3(C)[C@@H](CC[C@@]34CCC(=O)O4)[C@H]12 [Spironolactone] | 0.178 ± 0.018
Cc1ccc(C(=O)c2cc(O)c(O)c([N+](=O)[O-])c2)cc1 [Tolcapone] | 0.0557 ± 0.0019
Clc1ccc(CO/N=C(\Cn2ccnc2)c2ccc(Cl)cc2Cl)c(Cl)c1 [Oxiconazole Nitrate] | 0.0618 ± 0.0051
CCc1nc(N)nc(N)c1-c1ccc(Cl)cc1 [Pyrimethamine] | 0.191 ± 0.044
OC(CCN1CCCC1)(c1ccccc1)C1CCCCC1 (stereo not given) [Procyclidine hydrochloride] | 0.245 ± 0.033
CCC(=O)[C@@]1(C)[C@H](C)C[C@H]2[C@@H]3CCC4=CC(=O)C=C[C@]4(C)[C@H]3[C@@H](O)C[C@@]21C [Rimexolone] | 0.209 ± 0.026
COCCc1ccc(OCC(O)CNC(C)C)cc1 (racemic) [Metoprolol-(+,-) (+)-tartrate salt] | 0.236 ± 0.0073
CC(C(=O)O)c1cccc(Oc2ccccc2)c1 (stereo not given) [Fenoprofen calcium salt dihydrate] | 0.192 ± 0.014
COc1ccc(OC)c(C(O)CNC(=O)CN)c1 (stereo not given) [Midodrine hydrochloride] | 0.25 ± 0.046
Cc1c(O)c(=O)n(-c2ccccc2)n1C [Antipyrine, 4-hydroxy] | 0.206 ± 0.032
COCC1=C(C(=O)OC(C)OC(=O)OC(C)C)N2C(=O)[C@@H](NC(=O)/C(=N\OC)c3csc(N)n3)[C@H]2SC1 (stereo not given in full) [Cefpodoxime proxetil] | 0.285 ± 0.049
Nc1nc2ccc(OC(F)(F)F)cc2s1 [Riluzole hydrochloride] | 0.241 ± 0.0089
c1ccc2c(CC3=NCCN3)cccc2c1 [Naphazoline hydrochloride] | 0.21 ± 0.016
CCOC(=O)O[C@]1(C(=O)OCCl)CC[C@H]2[C@@H]3CCC4=CC(=O)C=C[C@]4(C)[C@H]3[C@@H](O)C[C@@]21C [Loteprednol etabonate] | 0.233 ± 0.028
CCS(=O)(=O)CCn1c([N+](=O)[O-])cnc1C [Tinidazole] | 0.212 ± 0.027
C#C[C@]1(OC(C)=O)CC[C@H]2[C@@H]3CCC4=CC(=NO)CC[C@@H]4[C@H]3CC[C@@]21CC (mixture of isomers) [Norgestimate] | 0.0826 ± 0.025
C[C@H]1C[C@H]2[C@@H]3CCC4=CC(=O)C=C[C@]4(C)[C@@]3(F)[C@@H](O)C[C@]2(C)[C@@]1(O)C(=O)CO [Betamethasone] | 0.211 ± 0.064
